In the library only some 0.43% were active in any assay of this set; here they are far more common.
GLA spleen mod: qHTS Assay for Inhibitors and Activators of Human alpha-Galactosidase From Spleen Homogenate | AID 2107, 2009 | Potency, µM (doses to about 80 µM), inactives show at the top dose activity change, negative = inhibition, hits mostly inhibitors | 0.008% of 240,000 active | Alpha-galactosidase A (Homo sapiens), P06280 | human spleen homogenate, 4MU-alpha-Gal fluorescence, 40 min;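 further: potency means the concentration at half of the fitted maximal effect; 0% = enzyme with vehicle and -100% = no enzyme basal signal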
Target sequence (P06280 32-429 limits assumed): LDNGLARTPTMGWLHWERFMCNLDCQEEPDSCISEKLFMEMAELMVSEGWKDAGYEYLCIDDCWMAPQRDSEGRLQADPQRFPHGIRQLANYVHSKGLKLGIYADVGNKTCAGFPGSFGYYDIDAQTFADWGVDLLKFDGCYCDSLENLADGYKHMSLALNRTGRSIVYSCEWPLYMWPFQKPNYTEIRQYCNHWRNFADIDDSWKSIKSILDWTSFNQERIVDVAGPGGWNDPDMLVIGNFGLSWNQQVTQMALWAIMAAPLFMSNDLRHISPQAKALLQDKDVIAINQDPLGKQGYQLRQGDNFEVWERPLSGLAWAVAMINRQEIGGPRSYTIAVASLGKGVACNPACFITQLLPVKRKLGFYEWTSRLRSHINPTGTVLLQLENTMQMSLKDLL
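Fluorogenic readout (Ex 365/Em 440 nm) of 4-methylumbelliferone released from 1 mM 4-MU-alpha-galactoside by spleen homogenate, 40 min at 37C, pH 5.0. Data normalized to no-enzyme and enzyme controls; Hill-equation AC50 from compound titrations.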
N370S GC mod: qHTS Assay for Inhibitors and Activators of N370S glucocerebrosidase as a Potential Chaperone Treatment of Gaucher Disease; Lysosomal acid glucosylceramidase (Homo sapiens), P04062; N370S GC spleen homogenate, 4MU-glucoside fluorescence; Potency, µM (doses to about 59.4 µM), for inactives: at the top dose activity change, negative = inhibition, hits mostly inhibitors; 0.092% of 330,000 active; AID 2101, 2009;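 further: potency means the concentration at half of the fitted maximal effect; 0% = full enzyme activity and -100% = no enzyme basal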
GAA inh: qHTS Assay for Inhibitors of Human alpha-Glucosidase as a Potential Chaperone Treatment of Pompe Disease; purified human GAA, 4-MU-alpha-glucoside fluorescence; Potency, µM (top dose mostly 76.9 µM), inactives show at the highest dose activity change, negative = inhibition, most hits filed as inhibitors; Lysosomal alpha-glucosidase (Homo sapiens), P10253; 0.005% of 200,000 active;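 further: potency means the concentration at half of the fitted maximal effect; plate controls were uninhibited enzyme wells for no effect and no-enzyme background for full effect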
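Read-out is 4-methylumbelliferone fluorescence (Ex 365/Em 440 nm) after NaOH/glycine stop at pH 10. Enzyme 4 nM, substrate 400 uM, pH 5.0 citrate buffer, 20 min room temperature; AC50 from Hill-equation concentration-response.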
GAA glycogen mod: qHTS Assay for Inhibitors and Activators of Human alpha-Glucosidase Cleavage of Glycogen | Lysosomal alpha-glucosidase (Homo sapiens), P10253 | recombinant GAA, glycogen substrate, Amplex Red glucose oxidase fluorescence | Potency, µM (titrated, usually from 76.4 µM), inactives show at the top dose activity change, negative = inhibition, hits mostly inhibitors | 0.38% of 300,000 active;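 further: potency means the concentration at half of the fitted maximal effect; 0% = full enzyme reaction and -100% = no-enzyme basal signal; the screen sought inhibitors and activators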
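qHTS, 1536-well; enzyme 4 nM final; cpd up to 77 uM; substrate bovine liver glycogen 30 ug; 50 mM citrate/phosphate pH 5.0, 0.01% Tween-20; 37 C, 40 min; Amplex Red detection 45 min RT; Hill fit → AC50.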
GLA inh pH 4.5: qHTS Assay for Inhibitors of Human alpha-Galactosidase at pH 4.5; Alpha-galactosidase A (Homo sapiens), P06280; purified enzyme, 4-MU-alpha-Gal fluorescence, pH 4.5; activity change, negative = inhibition, % at 105 µM; 230,000 tested, under 10 active; AID 1467, 2008;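 further: 0% = full activity with enzyme and -100% = basal without enzyme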
aGlu spleen mod: qHTS Assay for Inhibitors and Activators of Human alpha-Glucosidase From Spleen Homogenate | human spleen homogenate, 4-MU-alpha-glucoside fluorescence | 0.006% of 240,000 active | Potency, µM (series often up to 79.9 µM), for inactives: at the highest dose activity change, negative = inhibition, hits mostly inhibitors;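 further: potency means the concentration at half of the fitted maximal effect; 0% = enzyme with vehicle and -100% = no enzyme basal signal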
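Human spleen homogenate (1 ug) with 4-methylumbelliferyl-alpha-D-glucopyranoside (1 mM final) in 50 mM citrate/phosphate pH 5.0, 0.01% Tween-20; 40 min at 37 C. Stopped at pH 10; 4-MU fluorescence Ex 365/Em 440 nm; AC50 by Hill fit.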
Numbers without * were called inactive; ? = inconclusive; . = no result shown; [ ] = dose if it differs, or a comment. The call rests on the fitted dose curve; in most records, active means well fitted curve in the direction sought with a large enough effect; inconclusive means small, poorly fitted or top-dose-only effect, or another doubt; inactive means no such curve, though single readings can be large; an effect the other way counts as inactive or inconclusive.

SMILES | GLA spleen mod | N370S GC mod | GAA inh | GAA glycogen mod | GLA inh pH 4.5 | aGlu spleen mod
N#CC1=C(N)C2=C(N3CCCCC3)CCCC2C1(C#N)C#N (configuration not stated) | 0.4% | -2.8% | -2.5% | 22.4µM* | -2.2 | 0.7%
CCCn1nc(NS(=O)(=O)c2ccccc2[N+](=O)[O-])c2cc3ccccc3nc21 | . | -0.8% | . | -7.7%[76.3 µM] | . | .
O=C(NCc1cccnc1)NC1(C(F)(F)F)Oc2ccccc2O1 | ? | -6.3% | -11.0% | 24.9µM* | 1.6 | -4.9%
CC1CCN(CCNC(=O)c2ccc(Cn3c(SCc4ccccc4)nc4cccnc43)cc2)CC1 | . | . | . | 11.3%[76.3 µM] | . | .
COc1ccc(/C=N/Nc2ccccn2)cc1OC | -6.9% | 18.2% | . | ? | -3.7 | -5.7%
Cc1ccc(/C(O)=C/c2nc3cc(C)ccc3oc2=O)cc1 | -6.2% | 6.0% | . | 15.8µM* | -5.2 | -8.4%
COc1c(F)c(F)c(C(=O)Nc2ccc(N3CCN(C(C)=O)CC3)c(Cl)c2)c(F)c1F | 1.5% | 11.2µM* | -2.9% | -0.7% | -0.7 | -1.0%
O=C(COc1ccc2ccccc2c1)N1CCN(c2ccccc2O)CC1 | 1.7% | -22.7% | -8.8% | 14.1µM* | 6.5 | -2.6%
CN1CCN(CCCNC(=O)c2ccc3c(=O)n(CCc4ccccc4)c(=O)[nH]c3c2)CC1 | . | ? | . | -1.8% | . | .
Cc1ccc(N=Nc2c(N)n[nH]c2N)cc1 | . | 0.6% | . | ? | . | .
COc1ccc(CC(=O)NCc2nnc(SCC(=O)c3ccc(OC)cc3)n2C)cc1 | -0.1% | -6.2% | 8.6% | -5.2% | -3.7 | -9.2%
COc1ccc(C(=S)Nc2ccc(C)cc2)cc1 | -2.1% | 3.1% | -9.0% | 0.8% | 6.0 | 2.5%
CC(=O)N1CCN(S(=O)(=O)c2ccc3c(c2)CC(=O)N3)CC1 | . | . | . | 11.9µM* | . | .
COc1ccc(-c2cc(C)no2)cc1S(=O)(=O)Nc1ccc(NC(C)=O)cc1 | . | -19.9% | . | -23.6%[76.3 µM] | . | .
Cc1ccc(S(=O)(=O)NNC(=O)c2snnc2C)cc1 | 0.7% | -13.3% | -5.0% | 25.1µM* | 1.9 | -0.4%
CCN1CCN(CC(=O)N2CCCC(C(=O)c3ccc(Oc4ccccc4)cc3)C2)CC1 (configuration not stated) | -4.0% | ? | 6.5% | 7.94µM* | 1.7 | -19.2%
NC(N)=N/N=C/c1ccc(OCc2ccccc2Cl)cc1 | 1.2% | 22.4µM* | 2.3% | -2.1% | -5.7 | -0.3%
CCOC(=O)C1(Cc2cccc(OC)c2)CCN(Cc2ccc(OC)c(OC)c2)CC1 | -16.1% | -2.4% | -8.5% | -6.8% | 5.8 | -14.8%
O=C(NCCCCc1ccccc1)C12CN(Cc3ccccc3)CC1C(c1ccc([N+](=O)[O-])cc1)=NO2 (configuration not stated) | -7.7% | 10µM* | ? | -0.8% | -18.8 | -4.3%
CCOC(=O)c1cc2oc(C(c3nnnn3C3CCCCC3)N3CCOCC3)cc2[nH]1 (configuration not stated) | -10.5% | 12.6µM* | -4.3% | -2.2% | -7.7 | -15.8%
COc1ccc(OC)c(/C=C2\Oc3cc(OCC(=O)N4CC(O)C[C@H]4C(=O)O)ccc3C2=O)c1 (some centres not stated) | . | ? | . | -16.8%[76.3 µM] | . | .
CC1(C)C([N+](=O)[O-])C(c2ccc(F)cc2)NC(c2ccc(F)cc2)C1[N+](=O)[O-] (configuration not stated) | 4.6% | 6.5% | . | -3.4% | -8.2 | 0.8%
c1csc(-c2nc3ccccn3c2Nc2ccc3c(c2)OCCO3)c1 | . | . | . | 12.6µM* | . | .
COc1ccc(-c2cccc(NS(=O)(=O)c3ccccc3[N+](=O)[O-])c2)nn1 | . | -3.0% | . | . | . | .
COc1ccc(COC(=O)C2=C(C)NC(=O)NC2c2cccc(OC)c2OC)cc1 (configuration not stated) | . | -5.9% | . | 39.8µM* | . | .
SMILES | GLA spleen mod | N370S GC mod | GAA inh | GAA glycogen mod | GLA inh pH 4.5 | aGlu spleen mod
CCCn1c(C(CO)Nc2nc(-c3cccc(Br)c3)cs2)nc2ccccc21 (configuration not stated) | . | 1.78µM* | . | 2.0%[76.3 µM] | . | .
Cc1ccccc1N=C1NC(=O)CC(c2ccccc2)S1 (configuration not stated) | -5.3% | -5.0% | 0.9% | 11.2µM* | -4.6 | 6.3%
c1ccc(CNc2nc(-c3ccccc3)nc3ccccc23)cc1 | . | ? | . | -12.1%[76.3 µM] | . | .
COc1ccc(C(=O)N(C)C2CCCCC2)cc1OC1CCN(C(C)C)CC1 | . | 1.4% | . | . | . | .
Cc1ccn2c(NCc3ccc4c(c3)OCO4)c(-c3ccc(O)cc3)nc2c1 | 1.8% | 12.6µM* | -0.5% | -7.5% | 0.2 | -4.0%
Nc1nc2c([nH]c(=S)n2C2OC(CO)C(O)C2O)c(=O)[nH]1 (configuration not stated) | 8.4% | 3.9% | . | . | -1.6 | -4.1%
CCCC[C@H](NC(=O)[C@@H]1CCCN1C(=O)[C@H]1CCCN1C(=O)[C@H](Cc1ccccc1)NC(=O)[C@@H](Cc1c[nH]c2ccccc12)NC(=O)[C@H](C)NC(=O)[C@H](CCCN=C(N)N)NC(=O)OC(C)(C)C)C(N)=O | -7.6% | 2.82µM* | . | . | . | 2.3%
O=S(=O)(c1ccc(Cl)cc1)N1CCN(c2nc(-c3cccs3)nc3ccccc23)CC1 | 9.9% | 0.447µM* | ? | -7.4% | -9.2 | 5.5%
Cc1c(N=Cc2ccc[nH]2)c(=O)n(-c2ccccc2)n1C | 1.7% | 3.4% | 0.6% | 22.4µM* | -0.4 | 1.7%
FC(F)(F)c1cccc(NC(=S)NNC(=S)Nc2cccc(C(F)(F)F)c2)c1 | 1.1% | -14.2% | -10.3% | 8.91µM* | -22.3 | 2.0%
Cc1ccc(C2C3=C(CC(C)(C)CC3=O)OC3=C2C(=O)CC(C)(C)C3)cc1 | 1.1% | 0.2% | 5.7% | -9.2% | -1.3 | -2.2%
O=C(Nc1ccc2nn(-c3ccccc3)nc2c1)c1ccc(-c2cccc(Cl)c2)o1 | . | . | . | -3.2%[76.3 µM] | . | .
O=C(Nc1ccc(F)cc1)C(c1ccccc1)N1CCN(S(=O)(=O)c2ccc3ccccc3c2)CC1 (configuration not stated) | -3.7% | 6.7% | -5.0% | -4.2% | 1.8 | -10.0%
Cc1ccc(Nc2cc(C)nc(NCc3ccccc3)n2)cc1 | 8.7% | 4.3% | -5.1% | -2.7% | -15.9 | -8.2%
Oc1ccc(/C=N/Nc2ccc(C(F)(F)F)cn2)cc1 | 12.8% | -1.2% | -9.6% | 22.4µM* | -11.5 | -4.6%
CCc1ccc2c(c1)c(=O)c(S(=O)(=O)c1ccccc1)cn2CC(=O)Nc1cc(C)ccc1C | . | . | . | 12.4%[76.3 µM] | . | .
CCc1cccc(NS(=O)(=O)c2ccc3c(c2)CC(C)N3C(=O)C2CC2)c1 (configuration not stated) | . | . | . | -17.0%[76.3 µM] | . | .
O=C(NC(=S)Nc1ccc(N2CCCC2)cc1)c1ccccc1[N+](=O)[O-] | 1.4% | -10.1% | 5.2% | -1.3% | -1.8 | -9.3%

Bioassay records from PubChem.
